Results reported in PubChem BioAssay (NCATS).
Where “and” joins values, the source holds several entries; their conditions need not be identical. Equal entries are not always repeated. Records with an inconclusive call do not appear. Calls of active or inactive are those of the source. Unless noted, the call rests on the fitted dose curve; in most records, active means well fitted curve in the direction sought with a large enough effect; inconclusive means small, poorly fitted or top-dose-only effect, or another doubt; inactive means no such curve, though single readings can be large; an effect the other way counts as inactive or inconclusive.

Columns and labels:
[1] = Primary qHTS for inhibitors of nuclear receptor binding SET domain protein 2 (NSD2) in an isogenic RCH-ACV NSD2 p.E1099K mutant (9B) (AID 1645876); settings: RCH-ACV NSD2 E1099K (9B) viability, CellTiter-Glo, 72 h; series mostly up to 44.9 µM; further: nearly all actives have a fitted effect of over 70% in size; further: potency means the concentration at half of the fitted maximal effect
[2] = Primary qHTS for inhibitors of nuclear receptor binding SET domain protein 2 (NSD2) in an RCH-ACV wild type WT cells (2C) (AID 1645877); settings: RCH-ACV (leukaemia line) NSD2 WT (2C) viability, CellTiter-Glo, 72 h; series mostly up to 44.9 µM; further: nearly all actives have a fitted effect of over 70% in size; further: potency means the concentration at half of the fitted maximal effect; on activity change, negative = cell killing: on the % scale 0 is the no-effect control and ±100 the full control effect
[3] = target: Catechol O-methyltransferase (Homo sapiens) (UniProt P21964); test: Confirmatory Screen for Target Class Profiling of Small Molecule Inhibitors of Methyltransferases (AID 1745852; calls by dose curve; further: potency means the concentration at half of the fitted maximal effect; on activity change, negative = inhibition: on the % scale 0 is the no-effect control and ±100 the full control effect); settings: MTase-Glo luminescence, SAH detection, recombinant enzyme; measured here: COMT max response; stronger effect = lower value
[4] = target: Guanidinoacetate N-methyltransferase (Homo sapiens) (UniProt Q14353); test: as above; settings: MTase-Glo luminescence, SAH detection, recombinant enzyme; activity change, negative = inhibition: at 57.3 µM (top of the series) unless noted; series mostly up to 57.3 µM
[5] = target: Nicotinamide N-methyltransferase (Homo sapiens) (UniProt P40261); test: as above; settings: MTase-Glo luminescence, SAH detection, recombinant enzyme; measured here: NNMT max response; stronger effect = lower value
[6] = target: Rap guanine nucleotide exchange factor 3 (Homo sapiens) (UniProt O95398); test: Confirmatory qHTS for antagonist of cAMP-regulated guanine nucleotide exchange factor 3 (EPAC1) (AID 1645880); settings: EPAC1 Rap1B-BODIPY-GDP exchange, fluorescence; further: potency means the concentration at half of the fitted maximal effect; nearly all actives have a fitted effect of over 55% in size
Procedure, shortened: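 Released BODIPY-GDP fluoresces less than Rap1-bound BODIPY-GDP; the signal is followed at 480/540 nm at 5-min intervals over 30 min, after 5 min at room temperature. Reactions contain 100 nM EPAC1, 250 nM RAP1B-BODIPY-GDP and 50 uM GDP; results are normalized to ATA and DMSO.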

[7] = target: Rap guanine nucleotide exchange factor 3 (Homo sapiens) (UniProt O95398); test: Confirmatory qHTS for agonist of cAMP-regulated guanine nucleotide exchange factor 3 (EPAC1) (AID 1645881); settings: EPAC1 Rap1B BODIPY-GDP exchange fluorescence, 100% = cAMP control response; series mostly up to 154 µM;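 further: EPAC1 catalysed release of BODIPY-GDP from Rap1B seen as fluorescence loss; nearly all actives have a fitted effect of over 75% in size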
[8] = target: Rap guanine nucleotide exchange factor 4 (Homo sapiens) (UniProt Q8WZA2); test: Confirmatory qHTS for agonist of cAMP-regulated guanine nucleotide exchange factor 4 (EPAC2) (AID 1645884); settings: EPAC2 GEF activity, Rap1B-BODIPY-GDP fluorescence, percent relative to cAMP agonist control; series mostly up to 154 µM;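 further: nucleotide exchange releases bodipy-GDP from Rap1 and this lowers its fluorescence; on the % scale 0 is the no-effect control and ±100 the full control effect; nearly all actives have a fitted effect of over 65% in size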
[9] = target: Rap guanine nucleotide exchange factor 4 (Homo sapiens) (UniProt Q8WZA2); test: Confirmatory qHTS for antagonist of cAMP-regulated guanine nucleotide exchange factor 4 (EPAC2) (AID 1645885); settings: EPAC2 Rap1B-BODIPY-GDP exchange fluorescence, biochemical; series mostly up to 114 µM; further: potency means the concentration at half of the fitted maximal effect; nearly all actives have a fitted effect of over 25% in size

Chain of Nicotinamide N-methyltransferase (Homo sapiens) (P40261 whole entry, looked up): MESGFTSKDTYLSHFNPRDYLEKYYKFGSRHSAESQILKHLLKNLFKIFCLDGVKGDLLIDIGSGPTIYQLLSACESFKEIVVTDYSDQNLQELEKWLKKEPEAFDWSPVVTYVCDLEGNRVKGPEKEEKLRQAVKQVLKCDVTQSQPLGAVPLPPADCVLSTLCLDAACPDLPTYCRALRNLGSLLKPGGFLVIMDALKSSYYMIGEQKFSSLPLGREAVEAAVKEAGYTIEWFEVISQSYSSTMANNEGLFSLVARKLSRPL
Chain of Catechol O-methyltransferase (Homo sapiens) (P21964 whole entry, looked up): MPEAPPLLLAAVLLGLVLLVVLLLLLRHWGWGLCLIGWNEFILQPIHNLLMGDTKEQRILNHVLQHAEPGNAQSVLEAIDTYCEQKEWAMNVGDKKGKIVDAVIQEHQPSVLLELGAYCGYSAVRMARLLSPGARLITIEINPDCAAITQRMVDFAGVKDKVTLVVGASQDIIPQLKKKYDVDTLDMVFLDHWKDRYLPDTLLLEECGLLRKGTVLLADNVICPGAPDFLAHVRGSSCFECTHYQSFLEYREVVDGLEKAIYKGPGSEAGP
Chain of Rap guanine nucleotide exchange factor 3 (Homo sapiens) (O95398 whole entry, looked up): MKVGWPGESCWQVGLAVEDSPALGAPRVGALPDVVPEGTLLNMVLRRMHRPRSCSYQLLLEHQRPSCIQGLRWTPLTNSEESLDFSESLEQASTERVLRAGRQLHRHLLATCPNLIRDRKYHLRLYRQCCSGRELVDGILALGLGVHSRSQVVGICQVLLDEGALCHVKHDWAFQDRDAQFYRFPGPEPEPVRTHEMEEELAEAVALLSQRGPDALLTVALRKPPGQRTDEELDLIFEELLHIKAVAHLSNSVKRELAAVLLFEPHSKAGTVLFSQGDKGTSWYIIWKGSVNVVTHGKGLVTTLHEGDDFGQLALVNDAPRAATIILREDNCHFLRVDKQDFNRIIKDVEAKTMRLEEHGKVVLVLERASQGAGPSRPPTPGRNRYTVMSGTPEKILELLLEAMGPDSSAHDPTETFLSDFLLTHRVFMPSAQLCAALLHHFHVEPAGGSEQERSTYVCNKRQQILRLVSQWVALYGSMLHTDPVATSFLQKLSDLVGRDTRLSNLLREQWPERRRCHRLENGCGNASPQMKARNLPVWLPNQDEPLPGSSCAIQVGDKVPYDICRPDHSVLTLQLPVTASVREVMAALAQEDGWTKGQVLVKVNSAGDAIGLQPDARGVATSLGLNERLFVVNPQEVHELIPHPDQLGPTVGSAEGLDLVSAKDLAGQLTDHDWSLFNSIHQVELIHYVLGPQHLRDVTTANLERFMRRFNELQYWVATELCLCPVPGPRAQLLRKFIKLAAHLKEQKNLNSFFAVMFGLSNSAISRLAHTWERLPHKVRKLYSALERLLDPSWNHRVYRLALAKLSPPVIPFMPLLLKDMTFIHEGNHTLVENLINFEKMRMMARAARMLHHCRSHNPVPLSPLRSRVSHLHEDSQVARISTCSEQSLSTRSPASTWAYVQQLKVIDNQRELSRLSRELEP
Chain of Rap guanine nucleotide exchange factor 4 (Homo sapiens) (Q8WZA2 whole entry, looked up): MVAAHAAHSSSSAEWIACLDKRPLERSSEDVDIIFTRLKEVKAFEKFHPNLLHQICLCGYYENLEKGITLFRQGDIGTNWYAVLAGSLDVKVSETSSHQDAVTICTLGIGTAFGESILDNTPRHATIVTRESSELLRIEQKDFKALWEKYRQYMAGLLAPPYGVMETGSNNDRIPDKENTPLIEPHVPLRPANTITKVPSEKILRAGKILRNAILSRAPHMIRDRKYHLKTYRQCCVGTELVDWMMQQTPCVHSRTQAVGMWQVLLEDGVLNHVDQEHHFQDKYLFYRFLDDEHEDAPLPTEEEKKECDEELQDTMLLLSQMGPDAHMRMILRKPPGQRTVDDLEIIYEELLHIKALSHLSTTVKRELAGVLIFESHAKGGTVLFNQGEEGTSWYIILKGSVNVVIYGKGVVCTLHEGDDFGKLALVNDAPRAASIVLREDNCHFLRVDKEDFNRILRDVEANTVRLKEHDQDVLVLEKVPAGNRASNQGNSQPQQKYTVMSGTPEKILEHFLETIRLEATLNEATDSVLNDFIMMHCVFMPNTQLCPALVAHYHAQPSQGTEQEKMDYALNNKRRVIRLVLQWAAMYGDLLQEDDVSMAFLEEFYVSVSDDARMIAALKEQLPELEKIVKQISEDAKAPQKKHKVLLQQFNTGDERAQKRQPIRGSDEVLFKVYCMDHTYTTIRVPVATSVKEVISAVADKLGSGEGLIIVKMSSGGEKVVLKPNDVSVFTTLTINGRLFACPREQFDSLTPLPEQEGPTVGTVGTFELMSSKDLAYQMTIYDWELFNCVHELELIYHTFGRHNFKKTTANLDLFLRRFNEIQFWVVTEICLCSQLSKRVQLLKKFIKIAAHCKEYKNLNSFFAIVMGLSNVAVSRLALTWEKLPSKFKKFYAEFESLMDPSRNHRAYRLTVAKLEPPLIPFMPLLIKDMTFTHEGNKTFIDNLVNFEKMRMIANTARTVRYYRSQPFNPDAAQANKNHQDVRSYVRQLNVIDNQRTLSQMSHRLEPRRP

## COc1cc(N2CCC(O)CC2)ccc1Nc1cc(Nc2ccccc2S(=O)(=O)C(C)C)c2cc[nH]c2n1
[1]
  Potency: inactive
[2]
  Potency: inactive
[3]
  activity: 2.25%
[4]
  activity change, negative = inhibition: 0%
[5]
  activity: -6.54%

## CC1(C)CC[C@]2(C(=O)O[C@@H]3O[C@H](CO)[C@@H](O)[C@H](O)[C@H]3O)CC[C@]3(C)C(=CCC4[C@@]5(C)C[C@@H](O)[C@H](O)[C@@](C)(CO)C5CC[C@]43C)C2C1 (stereo not given in full)
[1]
  Potency: inactive
[2]
  Potency: inactive
[3]
  activity: -71.4%
[4]
  activity change, negative = inhibition: -8.61% [at 19.1 µM]
[5]
  activity: -8.27%

## Clc1ccc(CN[C@H]2CCN(c3ncc(Br)cn3)C2)c(Cl)c1
[2]
  Potency: inactive

## C[C@@H]1CC[C@]2(C)C3(C)CC[C@@]2(OC3=O)[C@@]12C[C@H](c1ccoc1)OC2=O
[2]
  Potency: inactive

## CCc1nc(C(N)=O)c(Nc2ccc(N3CCC(N4CCN(C)CC4)CC3)c(OC)c2)nc1NC1CCOCC1
[1]
  Potency: 1.13 µM (active) and 2.63 µM (active)
[2]
  Potency: 1.13 µM (active) and 2.63 µM (active)
[3]
  activity: -34.5%
[4]
  Potency: 26.6 µM (active)
[5]
  activity: -16.4%

## CC(CO[C@@H]1O[C@H](COC(=O)/C=C/c2ccc(O)c(O)c2)[C@@H](O)[C@H](O)[C@H]1O)C1(O)COC(=O)C1 (stereo not given in full)
[2]
  Potency: inactive

## O=C(O)[C@H]1CCCC[C@H]1C(=O)N1CCc2ccccc2[C@H]1CN1C(=O)c2ccccc2C1=O
[2]
  Potency: inactive

## O=C(O[C@@H]1O[C@H](CO)[C@@H](O)[C@H](O)[C@H]1O)c1c(O)cc(O)cc1/C=C/c1ccccc1
[2]
  Potency: inactive
[3]
  activity: -66.4%
[4]
  activity change, negative = inhibition: 2.61% [at 29.8 µM]
[5]
  activity: -2.64%

## COc1cc(C2Oc3c(OC)cc(CCCO[C@@H]4O[C@H](CO)[C@@H](O)[C@H](O)[C@H]4O)cc3C2CO)ccc1O (stereo not given in full)
[1]
  Potency: inactive
[2]
  Potency: inactive
[3]
  activity: -72%
[4]
  activity change, negative = inhibition: 2.87% [at 29.8 µM]
[5]
  activity: 0%

## C=CC(C)(O)CC/C=C(/C)C(=O)OC1C(OC2OCC(OC3OC(CO)C(O)C(O)C3O)C(OC3OCC(O)C(OC4OC(C)C(O)C(O)C4O)C3O)C2O)COC(OC(=O)C23CCC(C)(C)CC2C2=CCC4C5(C)CCC(OC6OC(CO)C(OC7OC(CO)C(O)C(OC8OCC(O)C(O)C8O)C7O)C(O)C6O)C(C)(C)C5CCC4(C)C2(C)CC3O)C1O (stereo not given)
[2]
  activity change, negative = cell killing: -25% [at 4.96 µM] (inactive)

## C=Cc1cc(O)cc2nc(-c3ccc(O)c(F)c3)oc12
[3]
  activity: -54.6%
[4]
  Potency: 30.4 µM (active)
[5]
  activity: -36%

## CC(Cc1ccc(O)c(O)c1)C(C)Cc1ccc(O)c(O)c1 (stereo not given)
[6]
  Potency: 31.4 µM (active)
[7]
  outcome: inactive
[8]
  outcome: inactive
[9]
  Potency: 55.5 µM (active)

## CC(=O)O[C@@H]1[C@H]2[C@@H](OC(=O)c3ccccc3)[C@@H](C)C[C@]2(O)[C@H](OC(C)=O)[C@@]2(C)[C@@H]3CC(C)(C)C(=O)[C@]3(OC(C)=O)C[C@@]12C
[2]
  Potency: inactive

## OC[C@H]1O[C@@H](Oc2ccc(O)c3cccc(O)c23)[C@H](O)[C@@H](O)[C@@H]1O
[3]
  activity: -82.3%
[4]
  Potency: 16.8 µM (active)
[5]
  activity: -18.4%
